According to PubChem BioAssay AID624300 (Southern Research Specialized Biocontainment Screening …, 2012):
Among all 2,400 compounds or so, about 360 (15%) were called active.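 Rule for the calls: active = viability falls under 70% at one or more tested concentrations, taken as toxicity; inactive = viability stays over 70% at every dose.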 These entries were drawn from the full list. Entries with a potency or affinity are not part of this list.

Test: viability loss in HeLa cells – cytotoxicity control for MgcRacGAP inhibitor project, dose response (AID 624300)
Details: CellTiter-Glo luminescence, 24 h; series mostly up to 100 µM

SMILES	outcome
CC(=O)C[C@H]1c2cc(F)ccc2S(=O)(=O)N1c1ccc(N(C)C)cc1	inactive
COc1cc(OC)c(OC)cc1CN1CCN(Cc2ccc(SC)cc2)CC1	inactive
CN1CC(=O)N(CC(=O)Nc2ccc(N(C)C)cc2)c2ccccc2C1=O	inactive
Cc1ccccc1-c1ccc(Nc2ccc(N3CCOCC3)cc2)nn1	inactive
CC1CCCC(N2CCN(C(=O)c3ccc([N+](=O)[O-])cc3)CC2)C1 (stereo unspecified)	inactive
COCCCNc1nc(=S)[nH]c2cc(OC)c(OC)cc12	inactive
OCCCCNc1cccc2ccccc12	inactive
COCCNCc1nc2sc(C)c(-c3ccccc3)c2c(=O)[nH]1	inactive
COc1ccc(N2CCN(CC(=O)Nc3cccc(S(=O)(=O)N4CCOCC4)c3)CC2)cc1	inactive
CCOc1cc(/C=N/NC(=O)CSc2cccc3cccnc23)ccc1O	inactive
Cc1cc(-c2ccccc2)nc2c(Br)c(=O)[nH]n12	inactive
O=C(O)c1ccccc1NS(=O)(=O)c1ccc(N/N=C/c2ccc(O)c(O)c2)c([N+](=O)[O-])c1	inactive
COc1cc(/C=N/NS(=O)(=O)c2ccc(C)c([N+](=O)[O-])c2)ccc1O	inactive
C[C@]12CC[C@H]3C(=CCc4cc(O)ccc43)[C@@H]1CCC2=O	inactive
CN(C)c1ccc(/C=C2/NC(=O)NC2=O)cc1	inactive
CC1CCC/C(=C\c2ccc(O)cc2)C1=O (stereo unspecified)	inactive
O=C1NC(=S)NC1=Cc1ccc(O)cc1	inactive
CCOc1ccccc1NC(=O)C(NCC1(N2CCCCC2)CCCCC1)c1ccccc1 (stereo unspecified)	inactive
O=C(NC(=S)Nc1cccc2c(O)cccc12)c1ccco1	inactive
O=C(Nc1cc(Br)c(O)c(Br)c1)c1cccc(NC(=O)c2ccco2)c1	inactive
Brc1csc(C=Nc2ccc3c(c2)OCCOCCOCCOCCO3)c1	inactive
CCN(CC)c1ccc(/C=N/NC(=O)OC)c(O)c1	inactive
Cc1ccccc1C(=O)Nc1ccc(N2CCCC2)cc1	inactive
COC(=O)c1ccc(CNC(=O)COC(=O)/C=C/c2ccc(O)c(OC)c2)cc1	inactive

SMILES	outcome
COc1ccc(C(=O)/C=C/c2ccc(O)cc2)cc1	inactive
COC(=O)c1ccc(NC(=S)Nc2ccc(O)cc2)cc1	inactive
COCCCNC(=S)N1CCN(Cc2ccc3c(c2)OCO3)CC1	inactive
O=C(CC(c1ccccc1)c1ccccc1)Nc1ccc(O)cc1	inactive
CCOC(=O)C1CCCN(C2=NC(=O)/C(=C/c3ccc(O)c(OCC)c3)S2)C1 (stereo unspecified)	inactive
CCN(CC)S(=O)(=O)c1cccc(-c2n[nH]c(=S)n2/N=C/c2ccc(OC(F)F)cc2)c1	inactive
Nc1ccc(N2CCCC2)c(S(=O)(=O)Nc2cccc(C(F)(F)F)c2)c1	inactive
COc1ccc2c(c1)-c1nc(/N=C/c3c(O)ccc4ccccc34)sc1CC2	inactive
O=C(CN1C(=O)c2ccccc2S1(=O)=O)c1ccc(O)c(O)c1	inactive
C=CCn1c(SCC(=O)c2ccc(O)c(O)c2)nnc1-c1cccc(Cl)c1	inactive
CC1Cc2ccccc2N1C(=O)CNCCCN(C)C (stereo unspecified)	inactive
CN(C)C(=S)N=c1ssc(=S)n1Cc1ccccc1	inactive
COc1ccc(NC2CCCN(C(=O)c3csc(C)n3)C2)cc1 (stereo unspecified)	inactive
C#CCOCCOCCOCCNc1nc(N2CCN(C(=O)[C@H](CCCCN)n3cc(CN)nn3)CC2)nc(N2CCN(C(=O)[C@H](CCC(=O)O)n3cc([C@@H](N)CCCCN)nn3)CC2)n1	inactive
C#CCOCCOCCOCCNc1nc(N2CCN(C(=O)[C@H](CCCCN)n3cc(CN)nn3)CC2)nc(N2CCN(C(=O)[C@H](CCCCN)n3cc(CN)nn3)CC2)n1	inactive
Cc1ccc(CCNc2ccc3ccccc3c2)cn1	inactive
COc1cc(/C=C/CN2CCN(CCC(C)C)C(CCO)C2)ccc1O (stereo unspecified)	inactive
Nc1ccccc1Sc1ccc(C(=O)c2ccccc2C(=O)O)cc1[N+](=O)[O-]	inactive
COc1ccc(NC2CCCN(C(=O)CCc3cn[nH]c3)C2)cc1 (stereo unspecified)	inactive
CCn1c(=O)n(CC)c2cc(N3CCCC3)c(NC(=O)c3ccccc3)cc21	inactive
COc1cccc(C(=O)Nc2cc3c(cc2N2CCCC2)n(C)c(=O)n3C)c1	inactive
CN=Cc1cc(-c2ccccc2)sc1O	inactive
COc1cc(/C=N/NC(=O)C(C)Nc2n[nH]c(=O)[nH]c2=O)ccc1O (stereo unspecified)	inactive
COc1ccc(CN2CCN(c3ccccn3)CC2)c(OC)c1C	inactive

SMILES	outcome
COc1ccccc1OCC#CCn1ccnc1	inactive
COc1cc(/C=N/N2C(=O)c3ccccc3C2=O)ccc1O	inactive
COc1cc(C2C(=O)c3ccccc3C2=O)ccc1O	inactive
Oc1ccc(/C=N/NC(=S)NCCN2CCOCC2)c(O)c1	inactive
CC(=O)N1CCN(c2ccc(NCc3ccc(F)cc3)cc2)CC1	inactive
Clc1ccc(CNc2ccc(N3CCN(Cc4ccccc4)CC3)cc2)cc1	inactive
CSCCOC(=O)C1=C(C)Nc2ccc(C)cc2S1	inactive
COc1cc(/C=N/n2c(-c3cc(C)[nH]n3)n[nH]c2=S)cc(OC)c1O	inactive
COc1cc(OC)c2cc[nH]c2c1	inactive
C[n+]1c(-c2ccccc2)cc2c(=Cc3ccc([N+](=O)[O-])cc3)c3ccccc3n21	inactive
COc1cc(C=C2C(=O)c3ccccc3C2=O)cc(OC)c1OC	inactive
CCOC(=O)c1sc(=S)[nH]c1C	inactive
c1cc(CNc2ccc3c(c2)OCO3)ccn1	inactive
COc1cccc(CN2CCN(Cc3cccc(Oc4ccccc4)c3)CC2)c1OC	inactive
CC1(C)CC(=O)C(C(C2=C(O)CC(C)(C)CC2=O)c2cccs2)C(=O)C1 (stereo unspecified)	inactive
COc1ccccc1NS(=O)(=O)c1cc(N)ccc1N1CCCC1	inactive
Cc1sc2ncnc(N/N=C/c3ccc(O)cc3)c2c1C	inactive
COc1ccc(/C=N/Nc2ccccn2)cc1O	inactive
COc1cc(/C=C/C(=O)OCC(=O)Nc2ccc(S(=O)(=O)N3CCCC3)cc2)ccc1O	inactive
CNC(=S)N/N=C/c1ccc(N2CCOCC2)s1	inactive
NC(=O)N/N=C/c1ccc(N2CCOCC2)s1	inactive
COc1cc(/C=N/n2cnnc2)ccc1OC(=O)c1ccncc1	inactive
CSc1nc(=S)c2[nH]c(=S)[nH]c2[nH]1	inactive
